Laboratory results published in PubChem BioAssay (EPA / NIEHS).
Calls of active or inactive are those of the source. The calls were made as follows: active = hit-call score of the fitted dose curve at least 0.9, where 1 is the maximum; inactive = score below 0.9.

How the values were obtained:
[1] = BSK_hDFCGF_SRB: Viability Assessment in the BioMAP Diversity Plus: hDFCGF Assay (AID 2283061); details: primary human foreskin fibroblasts;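 also: cells exposed to compound for 24 h before the read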
Method in brief: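 Human foreskin primary fibroblasts were treated with compound and assessed 24 h after dosing. Total protein was measured by sulforhodamine B staining (0.1% SRB after 10% TCA fixation, 560 nm read) as a cytotoxicity marker, with bidirectional fitting against DMSO baseline.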

[2] = read-out: TIMP metallopeptidase inhibitor 1 (TIMP1), TIMP1 (gene 7076); test: BSK_hDFCGF_TIMP1: BioMAP Diversity Plus: hDFCGF Assay for TIMP metallopeptidase inhibitor 1 (TIMP1) Biomarker Activity (AID 2283062); details: primary human foreskin fibroblasts; actives raise or lower the signal
Method in brief: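 Primary human foreskin fibroblasts in the hDFCGF system were dosed with compound for 24 h, then TIMP-1 was measured by ELISA. Activity was fitted bidirectionally relative to DMSO control; parallel SRB staining assessed cytotoxicity.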

[3] = read-out: Matrix Metallopeptidase 1 (MMP1), MMP1 (gene 4312); test: BSK_hDFCGF_MMP1: BioMAP Diversity Plus: hDFCGF Assay for Matrix Metallopeptidase 1 (MMP1) Biomarker Activity (AID 2283064); details: primary human foreskin fibroblasts; actives raise or lower the signal
Method in brief: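 ELISA read-out of MMP1 from human foreskin fibroblasts (primary skin cells), 24 h post-dose. Gain or loss of signal was fitted bidirectionally versus DMSO negative control; cytotoxicity was checked by SRB in parallel cultures.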

[4] = read-out: Vascular cell adhesion molecule 1 (VCAM1), VCAM1 (gene 7412); test: BSK_hDFCGF_VCAM1: BioMAP Diversity Plus: hDFCGF Assay for Vascular cell adhesion molecule 1 (VCAM1) Biomarker Activity (AID 2283065); details: primary human foreskin fibroblasts; actives raise or lower the signal;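 as to AC50: VCAM-1 protein level quantified by ELISA after 24 h chemical exposure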
Method in brief: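 Primary human foreskin fibroblasts (hDFCGF system) were dosed with chemical and VCAM-1 was measured by ELISA 24 h later. Bidirectional curve fitting used DMSO as negative control and activity baseline.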

[5] = read-out: Plasminogen activator inhibitor-1 (PAI1), SERPINE1 (gene 5054); test: BSK_hDFCGF_PAI1: BioMAP Diversity Plus: hDFCGF Assay for Plasminogen activator inhibitor-1 (PAI1) Biomarker Activity (AID 2283066); details: primary human foreskin fibroblasts; actives raise or lower the signal
Method in brief: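 ELISA readout of PAI-1 from primary human skin fibroblast cultures, 24 h after compound addition. Gain or loss of signal was fitted bidirectionally against DMSO baseline.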

[6] = read-out: Intercellular Adhesion Molecule 1 (ICAM1), ICAM1 (gene 3383); test: BSK_KF3CT_ICAM1: BioMAP Diversity Plus: KF3CT Assay for Intercellular Adhesion Molecule 1 (ICAM1) Biomarker Activity (AID 2283067); details: primary human keratinocytes with fibroblasts; actives raise or lower the signal
Method in brief: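 Human keratinocyte plus foreskin fibroblast primary co-culture was exposed to chemical for 24 h. ICAM-1 was then quantified by ELISA, and the data were fit bidirectionally against DMSO as the negative control and baseline.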

[7] = read-out: Interferon-gamma inducible Protein 10 (IP10), CXCL10 (gene 3627); test: BSK_KF3CT_IP10: BioMAP Diversity Plus: KF3CT Assay for Interferon-gamma inducible Protein 10 (IP10) Biomarker Activity (AID 2283068); details: primary human keratinocytes with fibroblasts; actives raise or lower the signal
Method in brief: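 In a primary skin co-culture of keratinocytes and fibroblasts, IP-10 is quantified by ELISA at 24 h after dosing. SRB staining of parallel wells monitors overt toxicity. Curves are fitted both directions against DMSO.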

[8] = BSK_KF3CT_SRB: Viability Assessment in the BioMAP Diversity Plus: KF3CT Assay (AID 2283069); details: primary human keratinocytes with fibroblasts
Method in brief: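 SRB read-out at 560 nm (0.1% stain, TCA-fixed cells) gauges overt cytotoxicity in a human skin keratinocyte–fibroblast co-culture 24 h post-dosing. Signal change was fitted bidirectionally relative to DMSO control.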

[9] = read-out: Interleukin-1 alpha (IL1a), IL1A (gene 3552); test: BSK_KF3CT_IL1a: BioMAP Diversity Plus: KF3CT Assay for Interleukin-1 alpha (IL1a) Biomarker Activity (AID 2283070); details: primary human keratinocytes with fibroblasts; actives raise or lower the signal
Method in brief: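 Primary skin co-culture (keratinocytes, foreskin fibroblasts), 24 h exposure; ELISA for IL-1a; bidirectional curve fit vs DMSO.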

[10] = read-out: TIMP metallopeptidase inhibitor 2 (TIMP2), TIMP2 (gene 7077); test: BSK_KF3CT_TIMP2: BioMAP Diversity Plus: KF3CT Assay for TIMP metallopeptidase inhibitor 2 (TIMP2) Biomarker Activity (AID 2283071); details: primary human keratinocytes with fibroblasts; actives raise or lower the signal
Method in brief: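 ELISA readout of TIMP-2 in keratinocyte plus foreskin fibroblast co-cultures (human skin primary cells), 24 h post-dose. Gain or loss of signal fitted relative to DMSO.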

[11] = read-out: Transforming growth factor beta 1 (TGFb1), TGFB1 (gene 7040); test: BSK_KF3CT_TGFb1: BioMAP Diversity Plus: KF3CT Assay for Transforming growth factor beta 1 (TGFb1) Biomarker Activity (AID 2283072); details: primary human keratinocytes with fibroblasts; actives raise or lower the signal
Method in brief: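 Read-out: ELISA for TGF-b1 in keratinocyte/foreskin fibroblast human skin co-culture, 24 h after dosing; bidirectional curve fit vs DMSO baseline; gain or loss of signal scored.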

[12] = read-out: C-C motif chemokine 2 (Homo sapiens) (UniProt P13500); test: BSK_KF3CT_MCP1: BioMAP Diversity Plus: KF3CT Assay for Monocyte Chemoattractant Protein 1 (MCP1/CCL2) Biomarker Activity (AID 2283073); details: primary human keratinocytes with fibroblasts; actives raise or lower the signal
Method in brief: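 Human keratinocyte plus foreskin fibroblast primary co-culture exposed to chemical for 24 h. MCP-1 levels measured by ELISA. Bidirectional curve fitting relative to DMSO negative control as baseline.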

[13] = read-out: Matrix Metallopeptidase 9 (MMP9), MMP9 (gene 4318); test: BSK_KF3CT_MMP9: BioMAP Diversity Plus: KF3CT Assay for Matrix Metallopeptidase 9 (MMP9) Biomarker Activity (AID 2283074); details: primary human keratinocytes with fibroblasts; actives raise or lower the signal;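 as to AC50: MMP9 protein level quantified by ELISA in the co-culture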
Method in brief: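 ELISA read-out of MMP-9 at 24 h post-dosing in a co-culture of human skin keratinocytes and foreskin fibroblasts. Gain or loss of signal was fitted in both directions against DMSO.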

[14] = read-out: urokinase plasminogen activator (uPA), PLAU (gene 5328); test: BSK_KF3CT_uPA: BioMAP Diversity Plus: KF3CT Assay for urokinase plasminogen activator (uPA) Biomarker Activity (AID 2283075); details: primary human keratinocytes with fibroblasts; actives raise or lower the signal
Method in brief: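 Skin co-culture (keratinocytes + foreskin fibroblasts), human primary; 24 h post-dose; uPA by ELISA; gain/loss fit vs DMSO baseline.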

CD40, CD40 (gene 958) = test: BSK_LPS_CD40: BioMAP Diversity Plus: LPS Assay for CD40 Biomarker Activity (AID 2283076); details: primary human HUVEC with PBMC; actives raise or lower the signal
Method in brief: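 Primary human umbilical vein endothelial cells co-cultured with peripheral blood mononuclear cells, LPS-stimulated, were dosed with chemical and read 24 h later. CD40 levels were measured by ELISA and fitted bidirectionally against DMSO as negative control and baseline.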

[15] = read-out: E-selectin (Homo sapiens) (UniProt P16581); test: BSK_LPS_Eselectin: BioMAP Diversity Plus: LPS Assay for Eselectin Biomarker Activity (AID 2283077); details: primary human HUVEC with PBMC; actives raise or lower the signal
Method in brief: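 Human umbilical vein endothelial cells co-cultured with peripheral blood mononuclear cells under LPS stimulation; E-selectin measured by ELISA 24 h after chemical dosing. Activity fitted bidirectionally against DMSO as negative control and baseline.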

[16] = read-out: Interleukin-8 (IL8), CXCL8 (gene 3576); test: BSK_LPS_IL8: BioMAP Diversity Plus: LPS Assay for Interleukin-8 (IL8) Biomarker Activity (AID 2283078); details: primary human HUVEC with PBMC; actives raise or lower the signal
Method in brief: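 Human umbilical vein endothelial cells co-cultured with PBMC were stimulated with LPS; IL-8 levels were measured by ELISA 24 h after chemical dosing. Activity was fitted bidirectionally against DMSO as negative control and baseline.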

[17] = BSK_LPS_SRB: Viability Assessment in the BioMAP Diversity Plus: LPS Assay (AID 2283079); details: primary human HUVEC with PBMC;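 also: total protein by sulforhodamine B absorbance as a cytotoxicity measure; measured one day after compound addition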
Method in brief: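 Human umbilical vein endothelial cells co-cultured with PBMC (LPS system) were dosed for 24 h. Total protein was stained with 0.1% sulforhodamine B after 10% TCA fixation, read at 560 nm, and fitted bidirectionally against DMSO baseline.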

[18] = read-out: Interleukin-1 alpha (IL1a), IL1A (gene 3552); test: BSK_LPS_IL1a: BioMAP Diversity Plus: LPS Assay for Interleukin-1 alpha (IL1a) Biomarker Activity (AID 2283080); details: primary human HUVEC with PBMC; actives raise or lower the signal
Method in brief: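 Human umbilical vein endothelial cells co-cultured with peripheral blood mononuclear cells were LPS-stimulated and exposed to test chemicals for 24 h. IL-1 alpha was quantified by ELISA, with bidirectional curve fitting against DMSO as the negative control and baseline.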

[19] = read-out: Monokine induced gamma interferon (MIG), CXCL9 (gene 4283); test: BSK_hDFCGF_MIG: BioMAP Diversity Plus: hDFCGF Assay for Monokine induced gamma interferon (MIG) Biomarker Activity (AID 2283063); details: primary human foreskin fibroblasts; actives raise or lower the signal
Method in brief: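 ELISA read-out of MIG from primary human dermal fibroblasts 24 h post-dosing. Gain or loss of signal fitted bidirectionally, DMSO as baseline.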

Measured: AC50

E-selectin (Homo sapiens), sequence (P16581 whole entry, looked up): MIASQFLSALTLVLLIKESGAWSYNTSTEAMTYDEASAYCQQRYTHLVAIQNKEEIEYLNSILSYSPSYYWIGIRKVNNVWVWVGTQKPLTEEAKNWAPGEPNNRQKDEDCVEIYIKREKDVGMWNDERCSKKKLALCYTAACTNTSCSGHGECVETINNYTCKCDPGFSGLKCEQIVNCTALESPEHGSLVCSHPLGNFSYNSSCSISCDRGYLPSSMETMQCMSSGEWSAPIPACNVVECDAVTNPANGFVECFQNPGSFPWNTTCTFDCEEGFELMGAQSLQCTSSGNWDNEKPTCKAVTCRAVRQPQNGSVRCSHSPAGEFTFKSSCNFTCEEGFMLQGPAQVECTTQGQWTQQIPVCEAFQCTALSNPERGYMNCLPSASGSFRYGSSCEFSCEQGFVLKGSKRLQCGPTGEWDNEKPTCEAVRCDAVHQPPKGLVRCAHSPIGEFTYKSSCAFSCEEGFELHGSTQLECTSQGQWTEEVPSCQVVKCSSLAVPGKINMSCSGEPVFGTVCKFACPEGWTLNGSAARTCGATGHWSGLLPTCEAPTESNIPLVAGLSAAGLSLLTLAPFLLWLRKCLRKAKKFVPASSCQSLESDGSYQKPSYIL

CC(C)c1ccc(C(C)C)cc1
active: [1] 36.1 µM | [5] 36.2 µM | [10] 31.8 µM | [15] 32.1 µM
not listed: [19]
inactive: all other assays above

O=C1OC2(c3cc(Br)c(O)c(Br)c3Oc3c2cc(Br)c(O)c3Br)c2c(Cl)c(Cl)c(Cl)c(Cl)c21
active: [1] 6.54 µM | [2] 11.5 µM | [19] 11.6 µM | [3] 3.42 µM | [4] 4.38 µM | [5] 2.43 µM | [6] 8.86 µM | [7] 7.41 µM | [8] 4.07 µM | [9] 3.69 µM | [10] 1.6 µM | [11] 0.979 µM | [13] 3.53 µM | [14] 3.89 µM | CD40, CD40 (gene 958) 4.27 µM | [15] 5.71 µM | [16] 13.2 µM | [17] 3.6 µM | [18] 3.73 µM

O=C(O)c1cn(-c2ccc(F)cc2)c2cc(N3CCNCC3)c(F)cc2c1=O
not listed: CD40, CD40 (gene 958) | [19]
inactive: all other assays above

O=C1CCCCCCCCCCCCCCO1
active: [5] 20 µM | [6] 17.9 µM | [10] 20 µM | [11] 20 µM | [12] 12.5 µM
not listed: CD40, CD40 (gene 958) | [19]
inactive: all other assays above

CCCCCCCCCCCCCCCCCC(=O)OCC(CC)CCCC (configuration not stated)
not listed: CD40, CD40 (gene 958)
inactive: all other assays above

c1ccc2c(c1)c1cccc3ccc4cccc2c4c31
active: [9] 0.016 µM | [11] 0.0518 µM | [14] 0.0439 µM
not listed: CD40, CD40 (gene 958)
inactive: all other assays above
